Sampled rows, rich in hits. Any-hit rate of the full collection: about 1%.
VHR inh abs = DUSP3 (human) phosphatase inhibition; actives 0.52% (n = 290,000); inhibition, % at 13.3 µM; P51452; recombinant VHR phosphatase, pNPP absorbance; AID 1654; in the data active = inhibition above about 50%
Target sequence (P51452 whole entry, looked up): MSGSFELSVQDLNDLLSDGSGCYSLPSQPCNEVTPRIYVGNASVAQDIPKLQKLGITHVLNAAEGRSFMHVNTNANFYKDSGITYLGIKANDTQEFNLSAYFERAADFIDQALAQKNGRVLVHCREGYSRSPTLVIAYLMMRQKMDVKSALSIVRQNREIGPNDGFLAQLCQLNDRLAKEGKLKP
BioA inh = BioA (M. tuberculosis) enzyme inhibition; purified M. tuberculosis BioA enzyme, plate reader; inhibition, % at 9.99 µM; actives 0.096% (n = 360,000); AID 602481; in the data active = inhibition above about 40%
TcdB GH inh = TcdB glycohydrolase inhibition; TcdB glycohydrolase enzymatic assay, plate reader; actives 0.24% (n = 350,000); inhibition, % at 9.99 µM; P18177; in the data active = inhibition above about 10%
Y pestis TopoI = Y. pestis Topo-I inhibition via cleavage products; Y. pestis Topo-I cleavage product accumulation, plate reader; activity, % at 10 µM; actives 0.064% (n = 360,000); in the data active = activity above about 50%, passing the limit was not always enough
MazEF act = activators of E. coli MazEF toxin-antitoxin RNase; actives 0.32% (n = 350,000); P0AE70; AID 504720; activation, % at 20 µM; FAM/BHQ RNA-DNA oligo cleavage fluorescence, 5 h; in the data active = activation above about 50%
Target sequence (P0AE70 whole entry, looked up): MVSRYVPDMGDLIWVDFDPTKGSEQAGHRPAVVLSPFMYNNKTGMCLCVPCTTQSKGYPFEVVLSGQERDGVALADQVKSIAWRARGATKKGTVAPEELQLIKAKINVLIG
FadD28 binding = M. tuberculosis FadD28 bisubstrate binding inhibition. inhibition, % at 12.5 µM. FadD28 bisubstrate probe binding, fluorescence polarization. actives 0.22% (n = 360,000). AID 588549; in the data active = inhibition above about 8.5%, passing the limit was not always enough
Hits are given with their value.

Nc1ccc(S(=O)(=O)Nc2nccs2)cc1N=Nc1ccccc1[N+](=O)[O-] was read as TcdB GH inh inactive, Y pestis TopoI inactive, MazEF act inactive and FadD28 binding 11.6.
`COc1ccc(C2C(C#N)=C(N)N(c3cccnc3)C3=C2C(=O)CCC3)cc1Cn1cc([N+](=O)[O-])cn1` (stereo not given) gave VHR inh abs inactive, BioA inh inactive, Y pestis TopoI inactive, MazEF act 63.8 and FadD28 binding inactive.
For O=C(C[C@H]1C=C[C@@H](NC(=O)Nc2ccc(C(F)(F)F)cc2)[C@@H](CO)O1)NCc1ccccn1 the results were TcdB GH inh inactive.
`C#CCOCCOCCOCCNc1nc(N2CCN(C(=O)CCCCCCCCCCNC(=O)[C@H]([C@@H](C)CC)n3cc(CCCCCN)nn3)CC2)nc(N2CCN(C(=O)CCCCCCCCCCNC(=O)[C@H]([C@@H](C)CC)n3cc(CCCCN=C(N)N)nn3)CC2)n1` gave BioA inh inactive, Y pestis TopoI 104.9 and FadD28 binding inactive.
`CCNC(=O)NC(=O)C(C)N1C(=O)NC(c2ccccc2)(c2ccccc2)C1=O` (stereo not given) gave VHR inh abs 55.2, BioA inh inactive, TcdB GH inh inactive, Y pestis TopoI inactive, MazEF act inactive and FadD28 binding inactive.
C[C@H](CO)N1C[C@H](C)[C@H](CN(C)Cc2ccc(C(=O)Nc3ccccc3N)cc2)Oc2c(NS(=O)(=O)c3cccs3)cccc2C1=O was read as BioA inh inactive and TcdB GH inh inactive.
`Cc1cc(-n2c(=S)sc3c(=O)n(-c4ccc(F)cc4)c(SCC(=O)O)nc32)ccc1Cl` gave VHR inh abs inactive, TcdB GH inh inactive, Y pestis TopoI inactive, MazEF act inactive and FadD28 binding inactive.
Screening C[C@H](CO)N1C[C@H](C)[C@H](CN(C)C(=O)Cc2ccncc2)Oc2cc(C#CC3(O)CCCC3)ccc2S1(=O)=O returned BioA inh inactive and TcdB GH inh inactive.
Cc1noc(C)c1NC(=O)N(C)C[C@H]1Oc2c(NS(=O)(=O)c3ccc(Cl)cc3)cccc2C(=O)N([C@@H](C)CO)C[C@@H]1C was read as BioA inh inactive and TcdB GH inh inactive.
`CCN1CCN(c2nc3c(c(=O)[nH]c(=O)n3C)n2CCCSc2ncccn2)CC1` gave VHR inh abs inactive, BioA inh inactive, Y pestis TopoI inactive, MazEF act 53.8 and FadD28 binding inactive.
For C[C@@H]1CN([C@H](C)CO)S(=O)(=O)c2ccc(-c3cccc(F)c3)cc2O[C@H]1CN(C)S(=O)(=O)c1ccccc1 the results were BioA inh inactive and TcdB GH inh inactive.
Screening CO[C@H]1CN(C)C(=O)c2ccc(NS(C)(=O)=O)cc2OC[C@H](C)N(Cc2ccccc2)C[C@@H]1C returned TcdB GH inh inactive.
`CCC(=O)N1CC2(C1)CN(C(=O)CC)[C@@H](CO)c1[nH]c3cc(OC)ccc3c12` gave TcdB GH inh inactive.
CN1C(=O)CC(Nc2cccc3cccc(N)c23)C1=O (stereo not given) was read as VHR inh abs 58.3, Y pestis TopoI inactive, MazEF act inactive and FadD28 binding inactive.
For O=C(NCCc1ccccc1)C1CCCN1C(=O)Nc1ccc(Cl)cc1 (stereo not given) the results were VHR inh abs 53, BioA inh inactive, TcdB GH inh inactive, Y pestis TopoI inactive, MazEF act inactive and FadD28 binding inactive.
For O=C(Nc1cccc2ncccc12)c1ccc(Cl)cc1 the results were VHR inh abs inactive, BioA inh inactive, TcdB GH inh inactive, Y pestis TopoI inactive, MazEF act 110 and FadD28 binding inactive.
For Cc1ccc(/C=C(\C#N)C(=O)Nc2ccccn2)o1 the results were VHR inh abs inactive, BioA inh inactive, TcdB GH inh 17.2, Y pestis TopoI inactive, MazEF act inactive and FadD28 binding inactive.
`Cc1c(C(=O)O)cccc1-n1c(C)cc(/C=N/Nc2ccc([N+](=O)[O-])cn2)c1C` gave VHR inh abs inactive, TcdB GH inh inactive, Y pestis TopoI inactive, MazEF act inactive and FadD28 binding 34.1.
`C[C@@H]1CN([C@@H](C)CO)C(=O)Cc2cc(NC(=O)Nc3cccc4ccccc34)ccc2O[C@@H]1CN(C)C(=O)Nc1ccccc1` gave BioA inh inactive and TcdB GH inh inactive.
Screening C#CCOCCOCCOCCNc1nc(N2CCN(C(=O)CCCCCCCCCCNC(=O)Cn3cc(C[C@@H](C)O)nn3)CC2)nc(N2CCN(C(=O)CCCCCCCCCCNC(=O)[C@@H](CCC(=O)O)n3cc(CCCCCN)nn3)CC2)n1 returned BioA inh inactive, TcdB GH inh inactive, Y pestis TopoI inactive, MazEF act 62.9 and FadD28 binding inactive.
`CCNC(=O)N1C(=O)C2(OCCO2)c2ccccc21` gave VHR inh abs inactive, BioA inh inactive, Y pestis TopoI inactive, MazEF act inactive and FadD28 binding inactive.

High-throughput results as filed in PubChem.
